Experimental data published in the supplement of paper PMC6555819.

What was measured:
Experiment in all cases: PBM binding z-score (relative to random genomic background probes); higher = stronger binding; sequences stand for … in GC…GCGATTGACAGCGTAGAATGAAGG
[1] = tested on: RARb homodimer (NR concentration 270 nM)
Outline: (§1)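 Ligand-free nuclear receptor dimers were bound for 1 h to custom Agilent 4×180K protein-binding microarrays. Detection used antibodies against each partner (one per run). Binding z-scores rest on regression-normalized fluorescence, with random background probes as the reference.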

[2] = tested on: RARg:RXRa (NR concentration 270 nM, RXRa partner concentration 90 nM)
Outline: as §1

[3] = tested on: RARg homodimer (NR concentration 270 nM)
Outline: as §1

[4] = tested on: RXRa DBDmut IVT, anti-RXR (DBD mutation: RXRa K156A/R161A, NR concentration 90 nM)
Outline: as §1

[5] = tested on: RXRa homodimer (NR concentration 180 nM)
Outline: as §1

[6] = tested on: THRa:RXRa (NR concentration 90 nM, RXRa partner concentration 90 nM)
Outline: as §1

[7] = tested on: THRa homodimer (NR concentration 90 nM)
Outline: as §1

[8] = tested on: VDR:RXRa (NR concentration 270 nM, RXRa partner concentration 90 nM)
Outline: as §1

[9] = tested on: VDR homodimer (NR concentration 270 nM)
Outline: as §1

| Sequence | PBM binding z-score [1] | PBM binding z-score [2] | PBM binding z-score [3] | PBM binding z-score [4] | PBM binding z-score [5] | PBM binding z-score [6] | PBM binding z-score [7] | PBM binding z-score [8] | PBM binding z-score [9] |
| --- | --- | --- | --- | --- | --- | --- | --- | --- | --- |
| CGGCCAAGGTCATAGGAGGTCAGTGAAGACAGAT | 5.15 | 6.78 | 7.19 | 3.51 | 6.42 | 5.33 | 2.88 | 6.19 | 4.3 |
| CGTCAAGGTTCAAGGTAACGTAACAGAAAGCAGC | 1.73 | 3.11 | 2.71 | 4.1 | 3.11 | 2.61 | 1.01 | 3.05 | 3.6 |
| CCTTACGGGACACGAGGTTATAGCACGACGAGCG | 1.03 | 1.49 | 1.14 | -0.0752 | 1.19 | 1.77 | 0.83 | 0.648 | 0.544 |
| CGTCCAAGGTCAGAAAGGTCAGTGAATGCCGAGT | 5.58 | 6.18 | 6.89 | 3 | 5.59 | 4.14 | 2.3 | 6.33 | 4.66 |
| AGAGTGAGGTTATTAAGATCAGGGAATTGCGGTC | 1.42 | 1.12 | 0.991 | 1.56 | 1.82 | 2.12 | 1.33 | 2.49 | 1.97 |
| ACAGACAGTTGATGAAGGTAACTCAGGCTATCAT | 0.387 | 0.00583 | 0.279 | 0.223 | 0.183 | 0.764 | 0.154 | 0.101 | 0.0979 |
| CCTTACGGGTCACTAGGTTATAGCACGACGAGCG | 3 | 4.53 | 4.46 | 1.22 | 4.2 | 2.29 | 0.139 | 3.38 | 1.24 |
| ACAGACAGGTGTGTGAAGGTAACTCAGCTGGACG | -0.271 | -0.0907 | -0.134 | -0.313 | 0.0111 | -0.0622 | -0.902 | -0.572 | -0.49 |
| TCGAGTAGGTTAGTGGGGGCATTCAGCCAACATA | 1.75 | 1.55 | 1.14 | 1.36 | 1.34 | 2.29 | 1.16 | 5.48 | 3.31 |
| TCTTGAAGATCAACAGGAGGTTAAGAAAGATCGA | 0.572 | 1.45 | 0.367 | 0.56 | 1.25 | 0.975 | -0.383 | 0.872 | -0.404 |
| ATTAGCAGGCCAAGTTTGGGTCACTCAAACAAAG | 2.04 | 2.39 | 1.91 | 0.00898 | 0.882 | 2.69 | 0.986 | 0.833 | 0.34 |
| ACCGAAAGGTCGTGAGGTGAGTATACAGAAAGGC | 2.84 | 4.64 | 4.01 | 1.74 | 5.25 | 3.48 | 1.28 | 3.62 | 0.625 |
| CCGACTGGGGCATAAGGTTACCATCAGCCAGCCC | 1.72 | 1.41 | 1 | -0.242 | 1.03 | 1.98 | 1.33 | -0.0341 | -0.0619 |
| CGTCAAAGTTCAACTAAGCTAACGTAAAGCACGC | 4.31 | 5.83 | 6.59 | 4.75 | 5.2 | 2.48 | 0.187 | 4.35 | 3.66 |
| ATATGTAGGTTACATCCGGGTCAGTCAGGCTATG | 2.61 | 3.29 | 1.88 | 0.541 | 2.01 | 3.19 | 1.66 | 2.62 | 1.45 |
| TCTATTACTTGATTAGGGCAACCGAAACAGCGGA | 0.543 | 0.675 | 0.616 | 1.1 | 0.781 | 0.792 | 0.73 | 0.676 | 0.603 |
| CCGACTGGGGCTAGGTTACCATAACGCACAGCCA | 0.542 | 0.00576 | 0.24 | -0.639 | 0.166 | 0.173 | -0.0667 | -0.65 | -0.608 |
| CCAGACAGGTTAGAAGGTAACTCAGCCTCGATTA | 0.786 | 0.637 | 0.641 | 0.0628 | 0.699 | 0.493 | 0.212 | 0.114 | 0.658 |
| GGAACGAGGGCATTCAAGTTGATAGCATGGCGAT | 0.771 | 1.04 | 1.74 | 3.23 | 0.697 | 3.52 | -0.291 | 3.02 | 2.77 |
| ATCGAAAGGTCGAAGGTGAGTATCCCCACCCGAA | 2.43 | 3.95 | 3.71 | 0.658 | 4.73 | 2.36 | 0.377 | 2.53 | 0.132 |
| CCTACTGGGCCAAAGGTCAATGATTCCAATGCTC | 4.35 | 5.54 | 4.85 | 0.831 | 5.74 | 3 | 0.607 | 4.04 | 1.25 |
| CGTCCAAGGTCAGAGAGGTCAGAGAATGCCGAGT | 5.37 | 6.29 | 7.09 | 3.52 | 6.16 | 4.53 | 2.72 | 7.59 | 5.54 |
| TAGCCTAGGTCATTGGGCCAGGATAGTACGCATC | 2.8 | 3.79 | 4.56 | 1.25 | 2.67 | 2.74 | 0.55 | 1.85 | 0.858 |
| CGTCCAAGGTCAGAGGAGGTCAGTGAAGACAGAT | 5.15 | 6.03 | 6.88 | 2.36 | 5.13 | 5.09 | 2.8 | 5.98 | 3.43 |
| ACTCGGAGGACAAAGGTCAGCGCTACGCCAGTGA | 4.95 | 6.38 | 5.4 | 1.36 | 5.69 | 3.54 | 0.928 | 3.41 | 1.34 |
| CCTCGGAGGACAACAGGAGGTCAGAGCCGCCAGA | 3.53 | 3.51 | 3.53 | 0.0894 | 1.71 | 2.8 | 0.858 | 1.58 | 0.836 |

| Sequence | PBM binding z-score [1] | PBM binding z-score [2] | PBM binding z-score [3] | PBM binding z-score [4] | PBM binding z-score [5] | PBM binding z-score [6] | PBM binding z-score [7] | PBM binding z-score [8] | PBM binding z-score [9] |
| --- | --- | --- | --- | --- | --- | --- | --- | --- | --- |
| CCTAGTTGGTCAAGGTCACAAACGCTATAGGTAC | 4 | 4.1 | 4.24 | 1.87 | 4.02 | 4 | 3.57 | 3.73 | 3.9 |
| CCTATTAGTGGACCATAAGGGCAACCGAAGCTCG | 1.53 | 0.433 | 0.657 | 0.115 | 0.31 | 1.38 | 0.862 | 0.134 | 0.415 |
| CAAACTAGCTCAAGAGGTCAAAGTCCGCTTCCCG | 4.52 | 4.96 | 4.04 | 2.4 | 5.51 | 3.66 | 1.72 | 4.96 | 3.55 |
| CCGACTGGGGCACAGGTTACCATACTCAGTACGA | 1.07 | 1.02 | 0.906 | -0.122 | 0.761 | 0.272 | -0.26 | -0.165 | -0.0992 |
| ATCGACAGGTCGACGAGGTGAGTATACACCGTTT | 0.949 | 1.55 | 1.78 | 0.12 | 1.58 | 2.58 | 0.428 | 2.85 | 0.49 |
| GCTCACGGGTCAAAGGTTATAGCATGAATAGAAT | 3.32 | 6.64 | 4.64 | 2.36 | 9.1 | 3.78 | -0.0294 | 5.38 | 1.19 |
| AGAATGAGGTTATACGTAGATCAGGGAAGAAAGT | 1.19 | 1.88 | 1.24 | 1.35 | 2.23 | 2.23 | 0.863 | 1.52 | 0.864 |
| CGAACTAGGTCAGTACAGGACAGTGAAGGATGAT | 2.51 | 2.64 | 3.79 | 0.399 | 1.3 | 3.38 | 0.28 | 0.713 | 0.105 |
| CGAACTAGGTCAAGGACAGTGACTCTCCGCACGC | 3.26 | 3.85 | 4.74 | 1.45 | 2.69 | 3.31 | 2.26 | 1.19 | 0.341 |
| TTACCAAGGTGAAAGGTCGTTAATGCACGCCTTG | 2.23 | 3.93 | 2.08 | 0.25 | 5.05 | 3.23 | 0.834 | 2.95 | 0.976 |
| CGTAGTTGGTCAGGAGGTCACACACCGGATATGA | 4.25 | 5.01 | 4.39 | 0.895 | 4.57 | 3.46 | 2.18 | 3.86 | 3.08 |
| CGTCCAAGCTCAAGGTCAGTGAAAGAGACTCGAA | 3.16 | 2.55 | 3.24 | 0.755 | 1.81 | 2.87 | 1.83 | 1.18 | 1.18 |
| CCTAGTTGGTCAAGTTCACACACGCTATAGGTAC | 3.1 | 2.45 | 2.72 | 3.31 | 2 | 2.12 | 1.46 | 3.96 | 5.29 |
| ATATGTACGTTAAGGGTCATTCAGGTTGGTTCGC | 3.82 | 3.89 | 2.96 | 2.12 | 4.64 | 3.3 | 1.45 | 5.64 | 4.32 |
| CCGACTGGGGCATAAGGTTAACATAAGCCAGCCC | 1.89 | 2.08 | 1.34 | -0.0628 | 1.45 | 2.08 | 1.06 | 0.684 | -0.243 |
| GCTGCTACGTCAACTGATGGTCAGCTAAAGCTCG | -0.272 | -0.163 | -0.441 | -0.129 | -0.367 | -0.498 | -0.948 | -0.617 | -0.701 |
| GCTGCTAGGTCAGGTTGGTCAGCAAACGGGTACG | 2.84 | 2.72 | 3.54 | 0.377 | 1.03 | 1.92 | 0.409 | 0.616 | 0.182 |
| CGAACTACGTCAAGGACAGTGAATCTCCGCACGC | 0.242 | -0.205 | 0.151 | 0.114 | 0.0152 | 1.67 | 1.13 | -0.475 | 0.0374 |
| AGTCAAAGTTCAGGACGAGGTAACGTGAAGCACG | 1.95 | 4.86 | 4.39 | 2.8 | 3.03 | 3.97 | 1.65 | 3.16 | 1.62 |
| TGAATGAGGTTATAAAATCAGGGAACGTTGCAAA | 0.0245 | 1.01 | 0.843 | 0.43 | 1.44 | 1.56 | -0.0954 | 0.918 | 0.227 |
| CGTCCAAGGTCAATGCTAGGGCAGTGAAAGCATT | 4.25 | 6.47 | 6.26 | 3.44 | 4.5 | 3.96 | 1.89 | 3.92 | 1.93 |
| TAGCCTACGTCATTCAGGGGCCAGTATAGAAAGC | 0.534 | 0.54 | 0.097 | -0.122 | 0.286 | 0.215 | -0.39 | -0.219 | -0.343 |
| ACAGACAGGTAAGTGAAGGTAACTCAGCTGGACG | -0.171 | -0.116 | 0.263 | -0.281 | -0.0799 | 0.972 | -0.0252 | -0.31 | -0.27 |
| CGAACGAGGGCCTGAGTTGATAGCAAATGCCGAT | -0.782 | -0.386 | -0.326 | 0.337 | -0.236 | -0.563 | -0.666 | -0.469 | -0.394 |
| ATATGTAGGTTATCGGCTCATTCAGTTTGCGCAT | 0.158 | 0.446 | 0.752 | 0.79 | 0.927 | 0.266 | 0.293 | 0.802 | 0.816 |
| TCACCAAGGTGAGCTGAGGTCGTTGATCCAACTC | 1.5 | 1 | 0.829 | 0.546 | 1.28 | 4.7 | 1.49 | 3.97 | 1.64 |
